Source: PubChem BioAssay
Calls of active or inactive are those of the source.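 Rule for the calls: active = compounds giving at least 50% inhibition in the cell-based MKP-3 phosphatase rescue imaging test; inactive = the rest.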

The molecules below were run against Dual specificity protein phosphatase 6 (Homo sapiens) (UniProt Q16828) (assay: Primary imaging screen for DUSP6 inhibitors that restore phospho-Erk in transfected HeLa cells, chemical complementation (AID 609;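 note: phospho-Erk level distribution per well compared with pooled transfected vehicle control wells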)). Settings: HeLa MKP-3 transfected, phospho-Erk imaging KS statistic; at 10 µM; stronger effect = higher value; cells stimulated with TPA for 15 min.
Chain of Dual specificity protein phosphatase 6 (Homo sapiens) (Q16828 whole entry, looked up): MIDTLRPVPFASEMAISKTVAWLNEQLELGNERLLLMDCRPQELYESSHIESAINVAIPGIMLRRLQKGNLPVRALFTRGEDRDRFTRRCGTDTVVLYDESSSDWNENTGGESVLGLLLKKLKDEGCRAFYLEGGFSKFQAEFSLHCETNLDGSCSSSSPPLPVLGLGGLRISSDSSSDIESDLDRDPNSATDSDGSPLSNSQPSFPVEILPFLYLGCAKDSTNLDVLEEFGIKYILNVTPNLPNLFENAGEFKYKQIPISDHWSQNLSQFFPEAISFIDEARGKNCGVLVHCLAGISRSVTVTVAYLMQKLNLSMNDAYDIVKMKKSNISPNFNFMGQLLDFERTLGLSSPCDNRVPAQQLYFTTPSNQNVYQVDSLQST

inhibition, inactive:
O=C(O)c1cc(O)c2c(c1)C(=O)c1cccc(O)c1C2=O 3.45%, CCCCC(=O)Nc1c(O)c2ccccc2[nH]c1=O -8.95%, Cc1cc(C)n(CC(=O)n2c3c(c4ccccc42)CCCC3)n1 -1.98%, CCC(NC(C)C)C(O)c1ccc(O)c(O)c1 (centres undefined) 7.39%, COc1ccc(C2CNC(=O)C2)cc1OC1CCCC1 (centres undefined) 3.45%, Cn1cnc2c1c(=O)[nH]c(=O)n2C -6.41%, N=c1nc(N2CCCCC2)cc(N)n1O 25.7%, CCCCCC(=O)N1CC2(C)CN(C(=O)CCCCC)CC(C)(C1)C2=O 7.42%, O=C(O)Cc1ccc(-c2ccccc2)cc1 19%, CCSc1nc(N)c(C#N)c(-c2ccccc2Cl)c1C#N -5.89%, O=C(OCC#CCSc1nnc(-c2ccccc2)o1)c1cccs1 3.66%, Nc1nc(F)nc2c1ncn2[C@@H]1O[C@H](CO)[C@@H](O)[C@@H]1O -2.46%, Cc1nc2sccn2c(=O)c1CCN1CCC(=C(c2ccc(F)cc2)c2ccc(F)cc2)CC1 27.9%, OCCNC1=NCCN1 -3.98%, CCC[C@@H]1C[C@@H](C(=O)N[C@H]([C@@H](C)O)[C@H]2O[C@H](SC)[C@H](O)[C@@H](O)C2O)N(C)C1 (some centres undefined) 8%, CCOC(=O)C1=C[C@]2(CC)CCCN3CCc4c(n1c1ccccc41)[C@@H]32 3.45%, NS(=O)(=O)c1cc2c(cc1Cl)NC(CSCc1ccccc1)=NS2(=O)=O 9.37%, Nc1ccc(S(=O)(=O)Nc2ccccn2)cc1 12.4%, CC(=O)Oc1cccc2c1C(=O)c1c(OC(C)=O)cc(C(=O)O)cc1C2=O -9.66%, OCC(O)CN1CCN(c2ccccc2)CC1 (centres undefined) 25.1%, O=C(NC1(C(F)(F)F)C(=O)Nc2c1c(=O)[nH]c(=O)n2Cc1ccco1)C1CCCCC1 (centres undefined) 3.5%, CCN(CC)CC#CCOC(=O)C(O)(c1ccccc1)C1CCCCC1 (centres undefined) 5.42%, CN1[C@@H](CC(=O)c2ccccc2)CCC[C@H]1C[C@H](O)c1ccccc1 21.2%, O=C(O)c1ccccc1Nc1cccc(C(F)(F)F)c1 23.4%, O=[N+]([O-])c1cccc2cn[nH]c12 3.45%, COc1cccc(-c2nnc3sc(C4CCCCC4)nn23)c1 -13.3%, CNCCCC1c2ccccc2C=Cc2ccccc21 -11.9%, CC(C)(C)NCC(O)COc1cccc2c1C[C@H](O)[C@H](O)C2 (some centres undefined) -0.828%, CCOC(=O)CSC1=C(C#N)C(=O)NC(c2ccc(OC)c(OC)c2)S1 (centres undefined) -13.3%, COc1ccc2nc(S(=O)Cc3ncc(C)c(OC)c3C)[nH]c2c1 (centres undefined) 25.7%, Cc1cc(C)c(C#N)c(SCc2[nH]nc3c2C(c2ccccc2)C(C#N)=C(N)O3)n1 (centres undefined) -7.28%, O/N=C/c1ccc(OCC(O)COc2ccc(/C=N/O)cc2)cc1 -8.59%, CC(C)(C)OC(=O)N1CC=C2C(C#N)=C(N)C(C#N)(C#N)[C@H](c3cccnc3)[C@H]2C1 -0.624%, Oc1c(I)cc(I)c2cccnc12 -11.9%, CCCCOc1ccc(C(=O)CCN2CCCCC2)cc1 7.39%, CN(C)c1nc(OCCOC(=O)Nc2ccc(Cl)cc2Cl)nc(N(C)C)n1 -5.26%, CCOC(=O)c1c(C)n(C)c2ccc(OC)c(NC(=O)CCN3CCSCC3)c12 -9.66%, CC(C)(C)n1cnc2cc(NS(=O)(=O)c3ccc(Br)cc3)ccc21 -5.26%, Cn1c([N+](=O)[O-])cnc1COC(N)=O 1.48%
